# Measured values published in PubChem BioAssay.
# Where “and” joins values, the source holds several entries; their conditions need not be identical. Equal entries are not always repeated. For some assays here: Potency and affinity values are given separately. More than one record can exist for a structure, and the calls need not agree. Calls of active or inactive are those of the source. Unless noted, how the calls were made is not given here.
# Experiments:
# [1] = circadian clock period modulators, cell-based, LOPAC library, luminescence reporter (AID 2774); conditions: circadian reporter cells, at 7 µM, actives lie on both sides;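 further: values are relative to mean of DMSO wells on each plate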
# [2] = test system: Hepatitis C virus NS3 helicase; assay: HCV NS3 helicase inhibitors, primary screen, biochemical, fluorescence polarization, LOPAC1280 library (AID 687035; in the data active means inhibition above about 37%); conditions: Purified HCV NS3 helicase, Cy5-dT15 ssDNA binding fluorescence polarization; stronger effect = higher value; concentration not given here
# [3] = Cy5 fluorescence quenching or enhancement artefacts, artefact control for HCV NS3 helicase inhibitor project, biochemical, LOPAC1280 (AID 687037); conditions: Cy5-DNA-NS3h complex fluorescence interference counterscreen
# [4] = test system: Aerobactin synthetase IucA (Klebsiella pneumoniae hvKP1); assay: Biochemical IucA enzyme inhibition primary screen of the Spectrum library (AID 1346200); conditions: malachite green pyrophosphate, A620, at 8 µM, stronger effect = lower value;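 further: 100% = wells without compound and 0% = wells lacking enzyme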
# [5] = test system: Aerobactin synthetase IucA (Klebsiella pneumoniae, hypervirulent); assay: IucA enzyme inhibition, biochemical, LOPAC library, absorbance readout (AID 1346212); conditions: IucA enzyme assay, absorbance (OD) readout; stronger effect = lower value;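 tested at 8 µM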;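 further: 100% = no compound wells and 0% = no enzyme wells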
# [6] = survival rescue of mitochondrial mutant cells in low glucose, primary screen, MELAS cybrids, Rieske KO mouse fibroblasts, CellTiter-Glo (AID 1508586;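 active means mean z-score across replicates of 1.96 or higher in either the MELAS or the Rieske mutant cell line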;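 further: z relative to plate mean and SD of compound and empty wells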)
# [7] = viability rescue of complex I mutant cybrids, primary screen, cell-based, galactose medium, ATP luminescence (AID 1645843;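 active means z-score of at least 1.8 in each of two replicates, scored against plate mean and spread of sample wells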;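 further: positive z means more ATP and so rescue of galactose-driven cybrid death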); conditions: complex I mutant cybrid cells, 72 h, stronger effect = higher value
# [8] = polyglutamine-triggered caspase-3 activation inhibitors, cell-based (AID 1583); conditions: polyglutamine-induced caspase-3 activation, cell assay; stronger effect = higher value;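 tested at 10 µM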
# [9] = suppressors of polyQ aggregation in yeast, 75Q-TubU reporter (AID 1593); conditions: Yeast 75Q polyglutamine aggregation reporter
# [10] = rescue of polyQ-huntingtin neuronal dysfunction in worms, whole organism, C. elegans mechanosensory neurons, N-terminal huntingtin (AID 1599); conditions: touch response, stronger effect = higher value
# [11] = inhibitors of mitochondrial cytochrome c release, biochemical, purified mitochondria (AID 1603); conditions: stronger effect = lower value;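 further: mouse liver mitochondria challenged with calcium chloride; signal normalized to the plate average as 100%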
# [12] = inhibitors of polyQ protein aggregation (AID 1604); conditions: polyglutamine-induced protein aggregation inhibition assay; stronger effect = higher value; tested at 2.5 µM
# [13] = enhancers of glutamate uptake in motor neurons, MN-1 cell line (AID 1612); conditions: MN-1 motor neuron cells, stronger effect = higher value;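 further: tested at 1 µM final; 0% = mean of DMSO vehicle wells on each plate; positive means more glutamate uptake than control and negative means less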
# [14] = reducers of polyQ inclusions in PC12 cells, cell-based, NGF-treated PC12, GFPQ80 (AID 1614); conditions: PC12 NGF-treated GFP-polyQ80 inclusion reduction;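 further: lower means fewer inclusions and 0 means no inclusions at all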
# [15] = suppressors of polyglutamine aggregation in yeast, 75Q-TubH (AID 1616); conditions: S. cerevisiae 75Q-TubH polyglutamine aggregation suppression; stronger effect = higher value
# [16] = liver-stage malaria parasite growth inhibition, primary screen, cell-based, HepG2, luciferase luminescence, HepG2 viability (AID 624349; in the data active means parasite load remaining mostly below about 12%, no sharp cut-off; inactive means mostly above about 10%;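 further: 100% = mean of DMSO negative control wells on the same plate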); conditions: P. berghei liver stage in HepG2, luciferase luminescence, concentration not given here; parasite load remaining: stronger effect = lower value; viability: measured here: HepG2 viability without parasites
# [17] = sensitizers of A549 cells to miR-34 induction, primary screen, imaging, A549 dox-inducible miR-34, nuclei and caspase counts (AID 1347080;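 active means compounds whose cell count with miR-34 switched on is under 0.7 times the count with it off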); conditions: A549 miR-34 inducible, Hoechst nuclei count, 48 h
# [18] = biological target: Mitogen-activated protein kinase 7 (Homo sapiens) (UniProt Q13164); assay: ERK5 transactivation activators in reporter cells, primary screen, cell-based, HTS (AID 1508626;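 active means luciferase signal above three times the same-plate solvent-only control wells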;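 further: luciferase driven by Gal4-ERK5 fusion binding five Gal4 sites before minimal TATA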); conditions: HeLa Gal4-ERK5 transactivation, 18 h, at 5 µM, stronger effect = higher value
# [19] = hESC survival regulators, cell-based (AID 493140); conditions: human embryonic stem cell survival screen; stronger effect = higher value;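 further: cells exposed to compounds for four days before counting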
# [20] = measured here: relative caspase fold change +Dox/-Dox
# [21] = measured here: total cells with miR-34 induction, stronger effect = lower value
# [22] = measured here: total cells without miR-34 induction
# Chain of Mitogen-activated protein kinase 7 (Homo sapiens) (Q13164 whole entry, looked up, the tested form may be a part): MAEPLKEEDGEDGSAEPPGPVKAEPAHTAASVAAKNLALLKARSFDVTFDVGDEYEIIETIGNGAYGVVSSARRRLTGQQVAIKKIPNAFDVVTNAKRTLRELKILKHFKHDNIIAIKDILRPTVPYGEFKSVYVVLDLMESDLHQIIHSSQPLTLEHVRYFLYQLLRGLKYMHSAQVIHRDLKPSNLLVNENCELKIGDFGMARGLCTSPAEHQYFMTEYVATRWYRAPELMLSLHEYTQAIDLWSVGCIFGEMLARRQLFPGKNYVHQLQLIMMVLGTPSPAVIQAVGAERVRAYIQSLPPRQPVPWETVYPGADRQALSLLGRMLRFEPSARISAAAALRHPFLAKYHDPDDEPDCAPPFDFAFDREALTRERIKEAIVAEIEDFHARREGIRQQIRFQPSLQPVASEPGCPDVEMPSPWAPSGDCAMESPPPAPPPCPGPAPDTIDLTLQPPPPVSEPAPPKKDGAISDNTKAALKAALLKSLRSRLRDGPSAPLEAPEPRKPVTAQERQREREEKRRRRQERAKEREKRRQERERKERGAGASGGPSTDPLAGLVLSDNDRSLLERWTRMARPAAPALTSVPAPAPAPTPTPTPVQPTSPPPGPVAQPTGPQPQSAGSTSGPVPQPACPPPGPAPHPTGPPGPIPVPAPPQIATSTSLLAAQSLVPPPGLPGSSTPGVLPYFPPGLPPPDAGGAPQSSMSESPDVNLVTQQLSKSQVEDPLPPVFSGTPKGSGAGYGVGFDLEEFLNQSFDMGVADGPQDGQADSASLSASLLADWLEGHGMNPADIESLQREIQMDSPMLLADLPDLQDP
smiles,measurement,setting,value
CCn1cc(C(=O)O)c(=O)c2ccc(C)nc21,period change,[1],-0.11 h (inactive)
same,inhibition,[2],-5% (inactive)
same,fluorescence ratio (interference),[3],1 (inactive)
same,activity remaining,[4],117% (inactive)
same,remaining activity,[5],122% (inactive)
same,z-score,"[6]; MELAS cybrid survival, CellTiter-Glo 48 h, stronger effect = higher value",-0.303 (inactive) and 0.479 (inactive)
same,z-score,"[6]; Rieske KO mouse fibroblast survival, CellTiter-Glo 72 h",0.386 and -0.565
same,z-score,[7],0.725 (inactive) and 0.425 (inactive)
Cc1nnc(SCC2=C(C(=O)O)N3C(=O)[C@@H](NC(=O)Cn4cnnn4)[C@H]3SC2)s1,activity remaining,[4],101% (inactive)
same,remaining activity,[5],119% (inactive)
Nc1nc2c(ncn2COCCO)c(=O)[nH]1,activity remaining,[4],118% (inactive)
same,remaining activity,[5],120% (inactive)
COc1cc([C@@H]2c3cc4c(cc3[C@H](O)[C@H]3COC(=O)[C@H]23)OCO4)cc(OC)c1OC,inhibition,[8],-31.7%
same,score,[9],0.81
same,rescue above control,[10],-13.8
same,cytochrome c release ratio,[11],1.06
same,inhibition of aggregation,[12],58.9%
same,glutamate uptake change,[13],21.3%
same,inclusion score,[14],2
same,aggregation suppression score,[15],0.784
same,activity remaining,[4],102% (inactive)
same,remaining activity,[5],124% (inactive)
CC[C@@]1(C2O[C@@H](C3O[C@@](O)(CC)[C@H](C)C[C@@H]3C)C[C@@H]2C)CC[C@H]([C@]2(C)CCC3(C[C@H](O)[C@@H](C)[C@@H]([C@H](C)[C@@H](OC)[C@H](C)C(=O)O)O3)O2)O1 (stereo partly drawn),parasite load remaining,[16],17.9% (inactive)
same,viability,[16],72.8%
same,activity remaining,[4],112% (inactive)
same,fold change,[17]; stronger effect = lower value,1.04 (inactive)
same,fold change,[17]; [20],1.48
same,cell count,[17]; [21],3480
same,cell count,[17]; [22],3340
same,luciferase signal,[18],32 AU (inactive)
O=c1ccc2ccc(O)c(O)c2o1,activity remaining,[4],103% (inactive)
same,remaining activity,[5],116% (inactive)
Cc1cc2c(cc1Cl)N(C(=O)Nc1cccc3ncccc13)CC2,remaining activity,[5],103% (inactive)
COc1ccc2c(c1)[C@]13CCCC[C@H]1[C@H](C2)N(C)CC3,inhibition,[8],-11.5%
same,score,[9],1.32
same,rescue above control,[10],-2.69
same,cytochrome c release ratio,[11],0.98
same,inhibition of aggregation,[12],78.2%
same,glutamate uptake change,[13],6.18%
same,inclusion score,[14],2
same,aggregation suppression score,[15],1.29
same,parasite load remaining,[16],84.3% (inactive)
same,viability,[16],71.2%
same,activity remaining,[4],115% (inactive)
CO[C@H]1[C@H](O)[C@H](O[C@H]2CC[C@]3(C)C4CC[C@]5(C)C(C6=CC(=O)OC6)CC[C@]5(O)C4CC[C@@H]3C2)O[C@@H](C)[C@@H]1O (stereo partly drawn),score,[9],1.23
same,rescue above control,[10],-1.89
same,cytochrome c release ratio,[11],0.83
same,inhibition of aggregation,[12],94.4%
same,glutamate uptake change,[13],-17.6%
same,inclusion score,[14],2
same,aggregation suppression score,[15],1.46
same,activity remaining,[4],93.6% (inactive)
O=C(O)CN(CCN(CC(=O)O)CC(=O)O)CCN(CC(=O)O)CC(=O)O,remaining activity,[5],90.9% (inactive)
C[C@]12CCC3C(CC[C@H]4CC(=O)CC[C@]34C)C1CCC2=O (stereo partly drawn),parasite load remaining,[16],63.7% (inactive)
same,viability,[16],96.1%
same,activity remaining,[4],94.5% (inactive)
C[C@@H]1CC[C@H]2[C@@H](C)C(=O)O[C@@H]3OC4(C)CC[C@@H]1[C@]32OO4,inhibition,[8],18.8%
same,score,[9],0.49
same,rescue above control,[10],21.4
same,cytochrome c release ratio,[11],1.15
same,inhibition of aggregation,[12],79.2%
same,glutamate uptake change,[13],20.6%
same,inclusion score,[14],2
same,aggregation suppression score,[15],0.15
same,survival,[19],4.67 (inactive)
same,parasite load remaining,[16],71.2% (inactive)
same,viability,[16],72.2%
same,activity remaining,[4],86.3% (inactive)
CNC(C)[C@@H]1CC[C@@H](N)[C@@H](OC2[C@@H](N)C[C@@H](N)[C@H](OC3OC[C@](C)(O)[C@H](NC)[C@H]3O)[C@H]2O)O1 (stereo partly drawn),parasite load remaining,[16],99.6% (inactive) and 66.4% (inactive)
same,viability,[16],74.9% and 95.7%
same,activity remaining,[4],116% (inactive)
same,fold change,[17]; stronger effect = lower value,0.833 (inactive)
same,fold change,[17]; [20],0.842
same,cell count,[17]; [21],10800
same,cell count,[17]; [22],13000
C[C@H](Cc1ccc(O)c(O)c1)[C@@H](C)Cc1ccc(O)c(O)c1,remaining activity,[5],117% (inactive)
CC1(C)N([O-])[N+](=O)C1(C)Br (stereo not drawn),activity remaining,[4],96.6% (inactive)
same,luciferase signal,[18],44 AU (inactive)
CC[C@]12CCCN3CCc4c(n(c5ccccc45)[C@](O)(C(=O)OC)C1)[C@@H]32,survival,[19],6.25 (inactive)
same,activity remaining,[4],115% (inactive)
C[C@@H]1CC[C@@]2(NC1)O[C@H]1C[C@H]3C4CC=C5C[C@@H](O)CC[C@]5(C)C4CC[C@]3(C)C1[C@@H]2C (stereo partly drawn),parasite load remaining,[16],57% (inactive)
same,viability,[16],93.1%
same,activity remaining,[4],118% (inactive)
